Rows were chosen to be rich in hits. Some 1.3% of all compounds tested hit in one or more screens of this group.
E coli Lon inh = inhibitors of E. coli Lon protease, primary screen, biochemical, fluorescence polarization; purified E. coli Lon protease; inhibition, % at 7.94 µM; 360,000 tested, 0.42% active; in the data active means inhibition above about 13%, passing the limit was not always enough;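 further: 0% = enzyme with probe and DMSO and 100% = no enzyme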
GLD-1 TGE inh = GLD-1/TGE RNA complex disruptors, primary screen, biochemical, fluorescence polarization | Female germline-specific tumor suppressor gld-1 (Caenorhabditis elegans), Q17339 | purified GLD-1 + fluorescein TGE RNA | inhibition, % at 5.96 µM | 320,000 tested, 0.44% active;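 active means percent inhibition above a per-plate cutoff, the plate mean of test compounds plus 3 SD, cut at about 30% in these data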;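 further: 0% = DMSO wells with GLD-1 and probe and 100% = wells lacking GLD-1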
MEX-5 binding = MEX-5 zinc finger RNA-binding disruptors – biochemical, C. elegans, fluorescence polarization, MLPCN library, primary screen. Zinc finger protein mex-5 (Caenorhabditis elegans), Q9XUB2. MEX-5/FITC-TCR2 RNA binding; stronger effect = lower value. activity score (negative = inhibition of binding), % at 10 µM. 300,000 tested, 0.38% active. AID 1832, 2009;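 active means inhibition past about -25% in most replicates, and total fluorescence under double the plate's negative control median, limit read from the data; inconclusive means replicates evenly split on the limit, or fluorescence at least double controls; inactive means too little inhibition in most replicates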;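 further: 0% = DMSO and -100% = 5 µM competing unlabeled TCR2 RNA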
Target sequence (Q9XUB2 whole entry, looked up): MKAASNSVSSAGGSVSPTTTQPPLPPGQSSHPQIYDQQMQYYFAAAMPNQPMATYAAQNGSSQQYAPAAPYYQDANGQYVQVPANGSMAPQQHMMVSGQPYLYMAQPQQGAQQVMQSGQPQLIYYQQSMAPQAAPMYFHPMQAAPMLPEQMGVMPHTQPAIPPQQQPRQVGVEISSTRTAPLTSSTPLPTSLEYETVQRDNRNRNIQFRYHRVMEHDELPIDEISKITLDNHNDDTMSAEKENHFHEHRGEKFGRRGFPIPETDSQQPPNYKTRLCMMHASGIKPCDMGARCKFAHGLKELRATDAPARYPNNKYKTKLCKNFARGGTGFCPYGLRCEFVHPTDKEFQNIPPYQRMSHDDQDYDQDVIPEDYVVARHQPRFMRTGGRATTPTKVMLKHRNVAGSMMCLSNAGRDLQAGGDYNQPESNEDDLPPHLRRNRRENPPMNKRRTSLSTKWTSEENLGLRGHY
EBV gp42 block = Epstein-Barr virus gp42 inhibitors, primary screen, biochemical, uHTS, fluorescence polarization | Glycoprotein 42 (Epstein-Barr virus (strain AG876)), Q1HVG2 | Fluorescence polarization binding assay, mP read-out | inhibition, % (tested at 21.74 µM) | 220,000 tested, 0.42% active | AID 1085, 2008; in the data active means inhibition above about 50%
Bcl-xL primary = inhibitors of human Bcl-xL, primary screen, biochemical, fluorescence polarization, HTS; Bcl-2-like protein 1 (Homo sapiens), Q07817; GST-Bcl-xL / FITC-Bim BH3 peptide fluorescence polarization; inhibition, % at 10.9 µM; 320,000 tested, 0.7% active;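 active means inhibition above the mean of all tested compounds plus 3 SD, cutoff set per campaign, cut at about 30% in these data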;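 further: 0% = DMSO wells and 100% = unlabeled Bim-BH3 peptide competitor; inhibitors lower millipolarization by displacing the labeled peptide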
E coli Lon conf = E. coli Lon protease inhibitor retest, confirmation, biochemical, fluorescence polarization | shares compounds with E coli Lon inh | inhibition, % at 7.94 µM | AID 602230, 2012 | purified E. coli Lon | 1,400 tested, 31% active; in the data active means inhibition above about 16%;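 further: 0% = enzyme with probe and DMSO and 100% = no enzyme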
Active calls of the source: *; ? = inconclusive; · = not tested or not shown; + = active, no number.

SMILES	E coli Lon inh	GLD-1 TGE inh	MEX-5 binding	EBV gp42 block	Bcl-xL primary	E coli Lon conf
CC(C)CNC(=O)Cn1c(=O)c2c(ncn2CC(C)C)n(Cc2ccccc2)c1=O	-1	-6	0	-5	6	·
Oc1ccc2c(c1)OCC1(O)Cc3cc(O)c(O)cc3C21 (stereo unspecified)	+	·	·	·	·	+
COc1ccccc1C(=O)Nc1c(C(=O)N2CCN(C)CC2)oc2ccccc12	8	4	0	·	-1	·
CCOC(=O)C1CCCN(C(=O)Cn2nc(C)n3c(cc4c(OC)cccc43)c2=O)C1 (stereo unspecified)	-1	6	2	·	9	·
CCOc1ccc(-c2c[n+](=O)c3c(n2[O-])CCCC3)c(OCC)c1	68*	-3	0	1	-2	1
C=CCOc1cccc(C2C(C(=O)c3ccc(C)o3)=C(O)C(=O)N2c2nccs2)c1 (stereo unspecified)	55*	130*	-49*	179*	144*	126*
CNC[C@H]1Oc2ccc(NC(=O)Nc3ccccc3)cc2CC(=O)N([C@H](C)CO)C[C@H]1C	-34	-9	·	·	·	·
Cc1cc2cc(CNC(=O)Nc3ccc(Cl)c(Cl)c3)ccc2n1C	23*	15	1	-19	7	13
CC(=O)Nc1nc(C)c(Oc2ccccc2)c(=O)[nH]1	23*	1	-2	-14	4	-7
C/C(=N\NC(=O)c1cccc(F)c1)c1ccc(NC(=O)Cc2ccccc2)cc1	-7	·	·	·	·	·
Nc1nnnn1/N=C/c1cc(Cl)cc(Cl)c1O	49*	78*	1	·	109*	73*
CCCNC(=O)c1ccc2c(=O)c(O)c(-c3ccc(C)cc3)[nH]c2c1	160*	9	-3	-17	2	141*
Oc1ccc2nnc3c(Br)cnn3c2c1	134*	144*	?	·	175*	144*
O=C(CSc1nnc2c(n1)[nH]c1ccccc12)Nc1ccc(S(=O)(=O)Nc2ncccn2)cc1	18*	·	0	-3	·	28*
COc1cc(C(=O)N/N=C/c2sc(N3CCOCC3)nc2-c2ccccc2)cc(OC)c1OC	17*	2	5	-4	3	7
CCOc1ccc(NC(=O)NCC2CCN(c3ccc(OC)cc3)C2)cc1 (stereo unspecified)	23*	3	-1	-1	8	-10
Brc1ccc2nc(-c3ccccc3)c(Cc3ccsc3)n2c1	14	·	·	·	·	·
CCCCN(C(=O)C1=COCCO1)c1c(N)n(Cc2ccccc2)c(=O)[nH]c1=O	-1	2	-21	·	0	·
CC(=O)Oc1ccc(C(=O)Nc2cccc(C(=O)c3ccc(C)c(C)c3)c2)cc1	-6	7	0	·	-1	·
O=C1CC(c2ccc(Cl)cc2)c2c(O)cc(O)cc2O1 (stereo unspecified)	12	2	2	·	1	·
C=CCn1c(SCC(=O)Nc2sc3c(c2C#N)CCC(C)C3)nc2cc(C(=O)O)ccc2c1=O (stereo unspecified)	48*	3	·	·	·	2
C=CCOc1ccc(CNCC2CCCO2)cc1 (stereo unspecified)	54*	-2	0	·	5	5
CC(=O)OCC(=O)Nc1ccc(C(C)=O)cc1	28*	-1	-2	-109	-7	-9
CCCCNC(=O)CS(=O)Cc1nc(-c2cccc(C)c2)oc1C (stereo unspecified)	-3	2	0	-3	-1	·
Cc1ccc(Cl)c(NC(=O)COC(=O)c2nn(-c3ccccc3)cc2O)c1Cl	-4	-7	·	·	·	·
SMILES	E coli Lon inh	GLD-1 TGE inh	MEX-5 binding	EBV gp42 block	Bcl-xL primary	E coli Lon conf
Cc1ccc(/C=C2\SC(=S)N(Cc3ccccc3)C2=O)o1	-37	-5	·	-10	2	·
CC1(OC(=O)C2CCCC2)C(=O)C=C2C=C3CCCN3C=C2C1=O (stereo unspecified)	·	14	-17	·	18	·
Nc1cc2nc[nH]c2cc1N	18*	·	1	-19	·	0
CCOC(=O)C1=C(C)NC(=S)N(C(C)=O)C1c1ccccc1 (stereo unspecified)	17*	-3	-1	-13	3	1
C[n+]1ccccc1COc1ccc(C(C)(C)C)cc1	-12	-1	-3	-10	6	·
S=C(NCCc1ccccc1)Nc1ccc(Br)cc1	4	3	2	0	6	·
CCCNC(=O)CN1C(=O)NC2(CCCc3cc(OC)ccc32)C1=O (stereo unspecified)	-5	6	0	-11	3	·
NC1=NC(=O)C2(COC(c3ccncc3)OC2)S1 (stereo unspecified)	2	0	-1	-11	0	·
Cc1ccc(C2(C)NC(=O)N(CC(=O)Nc3ccccc3C(=O)NC3CCCC3)C2=O)cc1 (stereo unspecified)	3	2	2	·	3	·
O=C(/C=C/c1cccc(Cl)c1)NCc1cccs1	-2	-1	1	6	6	·
CC1(C)Cc2c(c(-c3ccco3)[nH]c(=O)c2C#N)CS1	34*	94*	-23	32	110*	29*
CCn1c(=N)n(CC(O)c2ccco2)c2ccccc21 (stereo unspecified)	5	3	-4	-9	16	·
CC1CC(O)C2C3(C)CCCC2(COC3=O)C12CCC1(CCOC1=O)O2 (stereo unspecified)	-4	·	·	·	·	·
COc1ccccc1CNC(=O)Cn1nnnc1CN(C)C(C)C	3	7	-1	·	1	·
O=C1c2cccc3c(O)ccc(c23)C(=O)N1c1ccc(Cl)cc1	+	+	-41*	·	+	+
COc1ccc(NC(=O)NNc2cc(N3CCOCC3)nc(N3CCOCC3)n2)cc1	34*	-3	-2	-15	-3	15
Cc1ccc([C@H]2C(C(=O)O)=CC[C@@H](c3ccc(C(C)C)cc3)N2S(=O)(=O)c2ccc(C)cc2)cc1	16*	1	·	·	·	-3
Cc1c(C)n(C)c2ccc(C(=O)NCCCN3CCOCC3)cc12	56*	2	1	·	3	-2
Cn1c2ccccc2c(=O)c2ccc(NCCc3cccs3)cc21	92*	79*	·	·	·	23*
CCN(CC(=O)Nc1c(F)cccc1F)C(=O)c1cc2ccccc2oc1=O	23*	-2	-2	·	1	-2
Cc1ccc(-c2[nH]c3cc(C(N)=O)ccc3c(=O)c2O)cc1	76*	1	-70*	-14	9	46*
CC(C)(C)c1ccccc1OCCCCCn1ccnc1	5	-14	9	4	0	·
Cc1cc(C)n(Cc2ccc(NC(=O)c3c([N+](=O)[O-])c(C)nn3C)cc2)n1	-9	4	2	-15	5	·
